Test results: PubChem BioAssay (NCI)
The panel holds about 79,000 compounds, 15% with a hit somewhere; the sample as a whole holds those more often. Calls of active or inactive are those of the source. Cut-off read from the data, not from the text of the source: active = growth inhibition above about 70%; inactive = the rest.

Key:
[1] = NCI Yeast Anticancer Drug Screen. Data for the rad52 strain (AID 147);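 note: 0% = growth of vehicle-treated control cultures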; details: S. cerevisiae rad52 mutant growth inhibition, active compounds read high
Summary of the method: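 The repair-mutant yeast strain was incubated with compounds, then growth was read and inhibition derived relative to vehicle.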

[2] = NCI Yeast Anticancer Drug Screen. Data for the rad50EPP+ strain (AID 151);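 note: 0% = growth of vehicle-treated control cultures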; details: S. cerevisiae rad50 mutant strain, active compounds read high
Summary of the method: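 Vehicle-normalised growth inhibition; rad50EPP+ yeast strain, altered in DNA damage repair, compound-treated.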

[3] = NCI Yeast Anticancer Drug Screen. Data for the mgt1 strain (AID 153); details: S. cerevisiae mgt1 mutant growth inhibition, active compounds read high
Summary of the method: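 Vehicle-normalized growth inhibition is determined in mgt1 yeast, a strain selected for a defined alteration in DNA repair or cell cycle control.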

[4] = NCI Yeast Anticancer Drug Screen. Data for the rad50 strain (AID 155);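 note: 0% = growth of vehicle-only cultures of the same strain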; details: S. cerevisiae rad50 strain growth inhibition, active compounds read high
Summary of the method: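 Cells are treated with compound, grown, and their growth is then scored against vehicle-only cultures of the same repair-deficient yeast strain.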

[5] = NCI Yeast Anticancer Drug Screen. Data for the mec2-1 strain (AID 157); details: S. cerevisiae mec2-1 strain, active compounds read high
Summary of the method: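 Mutant yeast (mec2-1) grown with compound; growth inhibition relative to vehicle control reported.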

[6] = NCI Yeast Anticancer Drug Screen. Data for the rad14 strain (AID 159);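 note: 0% = growth of vehicle-treated control cultures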; details: S. cerevisiae rad14 strain growth inhibition, active compounds read high
Summary of the method: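 Readout: yeast growth inhibition, referenced to vehicle-only cultures. Strain bears a defined alteration in DNA damage repair.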

[7] = NCI Yeast Anticancer Drug Screen. Data for the sgs1 mgt1 strain (AID 161);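 note: 0% = growth of cultures given vehicle only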; details: S. cerevisiae sgs1 mgt1 strain, active compounds read high
Summary of the method: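 Yeast cells carrying a defined DNA-repair defect were exposed to test compounds. Growth inhibition was measured relative to vehicle-treated controls.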

[8] = NCI Yeast Anticancer Drug Screen. Data for the CLN2oe strain (AID 163);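 note: 0% = growth of vehicle-only control cultures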; details: S. cerevisiae CLN2oe strain, active compounds read high
Summary of the method: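 Compounds are applied to yeast harbouring a defined cell-cycle control change; reduced growth compared with vehicle-treated controls gives the value.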

[9] = NCI Yeast Anticancer Drug Screen. Data for the cln2 rad14 strain (AID 165);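 note: 0% = growth equal to vehicle treated cultures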; details: S. cerevisiae cln2 rad14 strain, active compounds read high
Summary of the method: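 Readout is yeast growth inhibition versus vehicle-treated controls, using a strain with cln2 and rad14 alterations exposed to compound.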

[10] = NCI Yeast Anticancer Drug Screen. Data for the bub3 strain (AID 167); details: S. cerevisiae bub3 mutant strain, active compounds read high
Summary of the method: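 Part of a panel of yeast mutants defective in DNA damage repair or cell cycle regulation. Each strain is grown with compound, and inhibition is calculated relative to solvent-treated cultures.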

[11] = NCI Yeast Anticancer Drug Screen. Data for the wt2 strain (AID 169);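 note: 0% = growth of vehicle-treated yeast cultures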; details: S. cerevisiae wt2 strain growth inhibition, active compounds read high
Summary of the method: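 Against vehicle-treated controls, the growth of yeast exposed to each compound was compared, and the inhibition was recorded.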

[12] = NCI Yeast Anticancer Drug Screen. Data for the mlh1 rad18 strain (AID 175); details: S. cerevisiae mlh1 rad18 strain growth inhibition, active compounds read high
Summary of the method: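 Genetically defined yeast (DNA repair-deficient) exposed to compounds; growth inhibition determined relative to vehicle.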

[13] = NCI Yeast Anticancer Drug Screen. Data for the rad18 strain (AID 177); details: S. cerevisiae rad18 mutant growth inhibition, active compounds read high
Summary of the method: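 Vehicle-treated cultures served as the baseline for scoring compound-induced growth inhibition in DNA-repair-mutant yeast.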

[14] = NCI Yeast Anticancer Drug Screen. Data for the wt1 strain (AID 149);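 note: 0% = growth of vehicle-treated wt1 cultures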; details: S. cerevisiae wt1 strain (SPY 50644) growth inhibition, active compounds read high
Summary of the method: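 The wt1 strain was treated with compounds, and growth was compared with vehicle-treated cultures to give inhibition.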

[15] = NCI Yeast Anticancer Drug Screen. Data for the mlh1 strain (AID 171);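 note: 0% = growth of vehicle-treated control cultures of the same strain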; details: S. cerevisiae mlh1 strain growth inhibition, active compounds read high
Summary of the method: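 Measured: yeast growth. Reference: vehicle-treated controls. Organism: strain with a defined alteration affecting DNA damage repair or cell cycle control, treated with compound.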

[16] = NCI Yeast Anticancer Drug Screen. Data for the sgs1 strain (AID 173);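 note: 0% = growth of vehicle-only control cultures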; details: S. cerevisiae sgs1 mutant, active compounds read high
Summary of the method: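 Each compound was added to cultures of the altered yeast strain. Growth was recorded, and inhibition was derived by comparison with vehicle controls.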

[17] = at 5.0 µM (retest, dose inferred, filed as 0.5)
[18] = at 50.0 µM (retest, dose inferred, filed as 5.0)

Measured: growth inhibition

CN(C)CCN1C(=O)c2cccc3cc([N+](=O)[O-])cc(c23)C1=O
active: [1]; at 33.0 µM 90% | [1]; at 100.0 µM 93% | [2]; at 100.0 µM 83% | [4]; at 33.0 µM 87% | [4]; [18] 93% | [4]; at 50.0 µM 72.6% | [4]; at 100.0 µM 94% | [13]; at 100.0 µM 80%
inactive: [1]; at 1.2 µM 22% | [1]; at 3.7 µM 58% | [1]; at 11.0 µM 63% | [2]; at 1.2 µM 13% | [2]; at 3.7 µM 25% | [2]; at 11.0 µM 28% | [2]; at 33.0 µM 66% | [3]; at 1.2 µM -11% | [3]; at 3.7 µM -13% | [3]; at 11.0 µM 4% | [3]; at 33.0 µM 5% | [3]; at 100.0 µM 68% | [4]; at 1.2 µM 13% | [4]; at 3.7 µM 35% | [4]; [17] 28% | [4]; at 11.0 µM 52% | [5]; at 1.2 µM -4% | [5]; at 3.7 µM 2% | [5]; [17] 2% | [5]; at 11.0 µM -9% | [5]; at 33.0 µM -6% | [5]; [18] 13% | [5]; at 50.0 µM 7.05% | [5]; at 100.0 µM 48% | [6]; at 1.2 µM 2% | [6]; at 3.7 µM 6% | [6]; at 11.0 µM 12% | [6]; at 33.0 µM -1% | [6]; at 100.0 µM 34% | [7]; [17] 11% | [7]; [18] 51% | [7]; at 50.0 µM -10.9% | [8]; at 1.2 µM 18% | [8]; at 3.7 µM 28% | [8]; at 11.0 µM 41% | [8]; at 33.0 µM 36% | [8]; at 100.0 µM 69% | [9]; [17] 5% | [9]; [18] 38% | [9]; at 50.0 µM -26.2% | [10]; at 1.2 µM -1% | [10]; at 3.7 µM 16% | [10]; [17] -6% | [10]; at 11.0 µM 21% | [10]; at 33.0 µM 18% | [10]; [18] 21% | [10]; at 50.0 µM -4.65% | [10]; at 100.0 µM 47% | [11]; at 1.2 µM -3% | [11]; at 3.7 µM 0% | [11]; at 11.0 µM -1% | [11]; at 33.0 µM 1% | [11]; at 100.0 µM 30% | [12]; [17] 6% | [12]; [18] 45% | [13]; at 1.2 µM 10% | [13]; at 3.7 µM 16% | [13]; at 11.0 µM 17% | [13]; at 33.0 µM 25%

O=C(N/N=C\c1c(Cl)cccc1Cl)N/N=C/c1c(Cl)cccc1Cl
active: [4]; [18] 97% | [5]; [18] 98% | [9]; [18] 70% | [12]; [18] 88%
inactive: [1]; at 1.2 µM 14% | [1]; at 3.7 µM 14% | [1]; at 11.0 µM 23% | [1]; at 33.0 µM 22% | [1]; at 100.0 µM 25% | [14]; at 1.2 µM -2% | [14]; at 3.7 µM 8% | [14]; at 11.0 µM 4% | [14]; at 33.0 µM 17% | [14]; at 100.0 µM 29% | [4]; at 1.2 µM 14% | [4]; at 3.7 µM 12% | [4]; [17] 30% | [4]; at 11.0 µM 21% | [4]; at 33.0 µM 14% | [4]; at 50.0 µM -7.7% | [4]; at 100.0 µM 5% | [5]; at 1.2 µM 21% | [5]; at 3.7 µM 25% | [5]; [17] 35% | [5]; at 11.0 µM 12% | [5]; at 33.0 µM 0% | [5]; at 50.0 µM -13.8% | [5]; at 100.0 µM 3% | [6]; at 1.2 µM -4% | [6]; at 3.7 µM -21% | [6]; at 11.0 µM 8% | [6]; at 33.0 µM -7% | [6]; at 100.0 µM -12% | [7]; [17] -13% | [7]; [18] 29% | [7]; at 50.0 µM 9.15% | [8]; at 1.2 µM -8% | [8]; at 3.7 µM -12% | [8]; at 11.0 µM -21% | [8]; at 33.0 µM -8% | [8]; at 100.0 µM -10% | [9]; [17] 49% | [9]; at 50.0 µM 13.7% | [10]; at 1.2 µM 6% | [10]; at 3.7 µM 11% | [10]; [17] 36% | [10]; at 11.0 µM -3% | [10]; at 33.0 µM 0% | [10]; [18] 58% | [10]; at 50.0 µM 12.2% | [10]; at 100.0 µM 1% | [11]; at 1.2 µM 11% | [11]; at 3.7 µM 7% | [11]; at 11.0 µM 7% | [11]; at 33.0 µM -3% | [11]; at 100.0 µM 17% | [15]; at 1.2 µM -13% | [15]; at 3.7 µM -7% | [15]; at 11.0 µM -3% | [15]; at 33.0 µM -9% | [15]; at 100.0 µM -8% | [16]; at 1.2 µM 8% | [16]; at 3.7 µM 1% | [16]; at 11.0 µM 19% | [16]; at 33.0 µM 10% | [16]; at 100.0 µM 5% | [12]; [17] 38% | [12]; at 50.0 µM 55.9% | [13]; at 1.2 µM -10% | [13]; at 3.7 µM 1% | [13]; at 11.0 µM -11% | [13]; at 33.0 µM -10% | [13]; at 100.0 µM -13%

ClCCn1c(CCl)nc2ccc(Cl)cc21
active: [1]; at 100.0 µM 98% | [2]; at 100.0 µM 91% | [3]; at 33.0 µM 71% | [3]; at 100.0 µM 98% | [4]; at 50.0 µM 72.7% | [4]; at 100.0 µM 97% | [5]; at 33.0 µM 76% | [5]; [18] 75% | [5]; at 50.0 µM 84%
inactive: [1]; at 1.2 µM -34% | [1]; at 3.7 µM -41% | [1]; at 11.0 µM -8% | [1]; at 33.0 µM 69% | [2]; at 1.2 µM -12% | [2]; at 3.7 µM 6% | [2]; at 11.0 µM 9% | [2]; at 33.0 µM 48% | [3]; at 1.2 µM -29% | [3]; at 3.7 µM -32% | [3]; at 11.0 µM -16% | [4]; at 1.2 µM -20% | [4]; at 3.7 µM -11% | [4]; [17] 19% | [4]; at 11.0 µM -3% | [4]; at 33.0 µM 63% | [4]; [18] 54% | [5]; at 1.2 µM -27% | [5]; at 3.7 µM -49% | [5]; [17] 18% | [5]; at 11.0 µM -10%
